# Reference: the supplement of paper PMC8728848
# The full list was thinned out, with the strongest signals kept by preference.
# How the values were obtained:
# Experiment in all cases: glycan array binding signal (z-score within array); higher = stronger binding
# Conditions in all cases: glycan notation: IUPAC condensed, linker removed
# [1] = biological target: Fuc(a1-2)Gal(b1-3)GalNAc(b1-4)[Neu5Ac(a2-3)]Gal(b1-4)Glc
# Summary of the method: (§1)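 The Consortium for Functional Glycomics database supplied 3228 glycan arrays, of which those lacking an available protein sequence were dropped. The binding signal, a within-array Z-score, was averaged across arrays of the same protein sequence and across linkers. Negative scores can be read as non-binding.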
# [2] = biological target: Fuc(a1-2)Gal(b1-4)GlcNAc(b1-3)Gal(b1-4)GlcNAc(b1-2)Man(a1-3)[Fuc(a1-2)Gal(b1-4)GlcNAc(b1-3)Gal(b1-4)GlcNAc(b1-2)Man(a1-6)]Man(b1-4)GlcNAc(b1-4)GlcNAc
# Summary of the method: as §1
# [3] = biological target: Fuc(a1-2)Gal(b1-4)[Fuc(a1-3)]GlcNAc(b1-3)Gal(b1-4)[Fuc(a1-3)]GlcNAc(b1-3)Gal(b1-4)[Fuc(a1-3)]GlcNAc
# Summary of the method: as §1
# [4] = biological target: Fuc(a1-2)[Gal(a1-3)]Gal(b1-4)GlcNAc(b1-3)GalNAc
# Summary of the method: as §1
# [5] = biological target: Fuc(a1-2)[Gal(a1-3)]Gal(b1-4)GlcNAc(b1-3)[Fuc(a1-2)[Gal(a1-3)]Gal(b1-4)GlcNAc(b1-6)]GalNAc
# Summary of the method: as §1
# [6] = biological target: Fuc(a1-2)[GalNAc(a1-3)]Gal(b1-4)GlcNAc(b1-2)Man
# Summary of the method: as §1
# [7] = biological target: Fuc(a1-2)[GalNAc(a1-3)]Gal(b1-4)GlcNAc(b1-6)GalNAc
# Summary of the method: as §1
# [8] = biological target: Fuc(a1-3)[Gal3S(b1-4)]GlcNAc6S
# Summary of the method: as §1
# Fuc(b1-3)GlcNAc = biological target: Fuc(b1-3)GlcNAc
# Summary of the method: as §1
# Gal(a1-3)Gal(b1-4)GlcNAc = biological target: Gal(a1-3)Gal(b1-4)GlcNAc
# Summary of the method: as §1
# [9] = biological target: Gal(a1-4)Gal(b1-4)GlcNAc(b1-3)Gal(b1-4)Glc
# Summary of the method: as §1
# [10] = biological target: Gal(b1-3)GalNAc(a1-3)[Fuc(a1-2)]Gal(b1-4)Glc
# Summary of the method: as §1
# [11] = biological target: Gal(b1-3)GalNAc(a1-3)[Fuc(a1-2)]Gal(b1-4)GlcNAc
# Summary of the method: as §1
# [12] = biological target: Gal(b1-3)GlcNAc(a1-3)Gal(b1-4)GlcNAc
# Summary of the method: as §1
# [13] = biological target: Gal(b1-3)GlcNAc(b1-2)[Gal(b1-3)GlcNAc(b1-6)]Man(a1-6)[Gal(b1-3)GlcNAc(b1-2)Man(a1-3)]Man(b1-4)GlcNAc(b1-4)GlcNAc
# Summary of the method: as §1
# [14] = biological target: Gal(b1-3)[Fuc(a1-4)]GlcNAc(b1-2)Man
# Summary of the method: as §1
# [15] = biological target: Gal(b1-3)[Fuc(a1-4)]GlcNAc(b1-3)Gal(b1-3)[Fuc(a1-4)]GlcNAc
# Summary of the method: as §1
# Gal(b1-4)Gal = biological target: Gal(b1-4)Gal
# Summary of the method: as §1
# [16] = biological target: Gal(b1-4)GalNAc(a1-3)[Fuc(a1-2)]Gal(b1-4)GlcNAc
# Summary of the method: as §1
# [17] = biological target: Gal(b1-4)GlcNAc(b1-2)Man(a1-3)[Gal(b1-4)GlcNAc(b1-2)Man(a1-6)][GlcNAc(b1-4)]Man(b1-4)GlcNAc(b1-4)[Fuc(a1-6)]GlcNAc
# Summary of the method: as §1
# [18] = biological target: Gal(b1-4)GlcNAc(b1-2)Man(a1-3)[GlcNAc(b1-4)][Gal(b1-4)GlcNAc(b1-2)Man(a1-6)]Man(b1-4)GlcNAc(b1-4)GlcNAc
# Summary of the method: as §1
# [19] = biological target: Gal(b1-4)GlcNAc(b1-2)Man(a1-6)[GlcNAc(b1-2)Man(a1-3)]Man(b1-4)GlcNAc(b1-4)GlcNAc
# Summary of the method: as §1
# [20] = biological target: Gal(b1-4)GlcNAc(b1-2)[Gal(b1-4)GlcNAc(b1-6)]Man(a1-6)[GlcNAc(b1-4)][Gal(b1-4)GlcNAc(b1-2)[Gal(b1-4)GlcNAc(b1-4)]Man(a1-3)]Man(b1-4)GlcNAc(b1-4)[Fuc(a1-6)]GlcNAc
# Summary of the method: as §1
# [21] = biological target: Gal(b1-4)GlcNAc(b1-3)Gal(b1-4)GlcNAc(b1-2)[Gal(b1-4)GlcNAc(b1-3)Gal(b1-4)GlcNAc(b1-6)]Man(a1-6)[Gal(b1-4)GlcNAc(b1-3)Gal(b1-4)GlcNAc(b1-2)Man(a1-3)]Man(b1-4)GlcNAc(b1-4)[Fuc(a1-6)]GlcNAc
# Summary of the method: as §1
# [22] = biological target: Gal(b1-4)GlcNAc(b1-3)GalNAc
# Summary of the method: as §1
# Gal3S(b1-3)GalNAc = biological target: Gal3S(b1-3)GalNAc
# Summary of the method: as §1
# Gal4S(b1-4)GlcNAc = biological target: Gal4S(b1-4)GlcNAc
# Summary of the method: as §1
# Gal6P(b1-4)GlcNAc = biological target: Gal6P(b1-4)GlcNAc
# Summary of the method: as §1
# GalNAc(b1-4)GlcNAc6S = biological target: GalNAc(b1-4)GlcNAc6S
# Summary of the method: as §1
binder,measurement,setting,value
SSR2 (Sclerotium rolfsii) (protein) MVYKITVRVYQTNPDAFFHPVEKTVWKYANGGTWSITDDQHVLTMGGSGTSGTLRFHADNGESFTATFGVHNYKRWCDIVTNLAADETGMVINQQYYSQKNREEARERQLSNYQVKNAKGRNFQIVYTEAEGNDLHANLIIG,glycan array binding signal (z-score),[1],-0.282
same,glycan array binding signal (z-score),[2],-0.273
same,glycan array binding signal (z-score),[3],-0.294
same,glycan array binding signal (z-score),[4],-0.285
same,glycan array binding signal (z-score),[5],-0.277
same,glycan array binding signal (z-score),[6],-0.275
same,glycan array binding signal (z-score),[7],-0.297
same,glycan array binding signal (z-score),[8],-0.279
same,glycan array binding signal (z-score),Fuc(b1-3)GlcNAc,-0.269
same,glycan array binding signal (z-score),Gal(a1-3)Gal(b1-4)GlcNAc,-0.292
same,glycan array binding signal (z-score),[9],-0.285
same,glycan array binding signal (z-score),[10],3.93
same,glycan array binding signal (z-score),[11],2.96
same,glycan array binding signal (z-score),[12],-0.278
same,glycan array binding signal (z-score),[13],-0.286
same,glycan array binding signal (z-score),[14],-0.286
same,glycan array binding signal (z-score),[15],-0.272
same,glycan array binding signal (z-score),Gal(b1-4)Gal,-0.288
same,glycan array binding signal (z-score),[16],-0.279
same,glycan array binding signal (z-score),[17],-0.287
same,glycan array binding signal (z-score),[18],-0.259
same,glycan array binding signal (z-score),[19],3.34
same,glycan array binding signal (z-score),[20],-0.266
same,glycan array binding signal (z-score),[21],-0.229
same,glycan array binding signal (z-score),[22],-0.281
same,glycan array binding signal (z-score),Gal3S(b1-3)GalNAc,4.27
same,glycan array binding signal (z-score),Gal4S(b1-4)GlcNAc,-0.297
same,glycan array binding signal (z-score),Gal6P(b1-4)GlcNAc,-0.287
same,glycan array binding signal (z-score),GalNAc(b1-4)GlcNAc6S,-0.294
